USP10 inh = inhibitors of human USP10 deubiquitinase; inhibition, % at 20 µM; hit rate 1.1% among 47,000; AID 1645856; Q14694; purified USP10, Ub-rhodamine fluorescence, 60 min
Target sequence (Q14694 whole entry, looked up): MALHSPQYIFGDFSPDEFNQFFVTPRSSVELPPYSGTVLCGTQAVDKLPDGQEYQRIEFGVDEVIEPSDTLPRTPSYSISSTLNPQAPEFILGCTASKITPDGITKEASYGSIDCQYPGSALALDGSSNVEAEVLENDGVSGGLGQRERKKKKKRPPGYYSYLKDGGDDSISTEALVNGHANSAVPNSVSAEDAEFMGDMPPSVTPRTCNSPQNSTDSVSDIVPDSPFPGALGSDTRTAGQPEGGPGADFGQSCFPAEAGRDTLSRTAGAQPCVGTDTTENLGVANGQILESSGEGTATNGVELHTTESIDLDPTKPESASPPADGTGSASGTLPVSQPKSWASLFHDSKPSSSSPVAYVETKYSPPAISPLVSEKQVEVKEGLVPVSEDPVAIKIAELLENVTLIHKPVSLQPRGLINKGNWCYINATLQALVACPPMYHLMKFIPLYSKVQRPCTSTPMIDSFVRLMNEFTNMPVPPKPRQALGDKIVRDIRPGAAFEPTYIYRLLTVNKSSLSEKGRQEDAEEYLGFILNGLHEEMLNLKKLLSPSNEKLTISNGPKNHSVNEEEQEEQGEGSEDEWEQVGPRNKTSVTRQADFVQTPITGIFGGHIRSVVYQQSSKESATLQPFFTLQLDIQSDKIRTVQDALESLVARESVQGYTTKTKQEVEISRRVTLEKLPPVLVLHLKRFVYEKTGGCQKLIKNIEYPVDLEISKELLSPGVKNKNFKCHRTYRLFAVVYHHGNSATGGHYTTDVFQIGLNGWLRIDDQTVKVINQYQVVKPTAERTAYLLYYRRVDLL
USP7 inh = inhibitors of human USP7 deubiquitinase | inhibition, % at 20 µM | hit rate 0.3% among 47,000 | Q93009 | purified USP7, Ub-rhodamine cleavage fluorescence | AID 1645854
UCHL1 block = inhibitors of human UCHL1 deubiquitinase. purified UCHL1, Ub-rhodamine cleavage fluorescence. inhibition, % at 20 µM. AID 1645859. P09936. hit rate 0.2% among 47,000
* hit, by the source's call; . = no result shown. Shown are actives, neighbours in structure and some others; about 1.2% of the full set was active somewhere. Cut-off read from the data, not from the text of the source: active = inhibition above about 30%; inactive = the rest.

SMILES	USP10 inh	USP7 inh	UCHL1 block
COc1ccc(N2CC(c3nnc(NC(=O)CCCc4ccccc4)s3)CC2=O)cc1 (stereo unspecified)	8.5	5.9	-1.2
CCn1c(=O)c2cc(OC)c(OC)cc2n(CC(=O)c2ccc(OC)c(OC)c2)c1=O	-2.1	3.9	2.5
O=C(O)c1cc(-c2ccccc2)n[nH]1	-0.8	1.2	-1.0
O=C1CCCc2nc(-c3ccc(OCc4ccc(C(F)(F)F)cc4)cc3)ncc21	4.6	-16.1	-8.3
COc1cccc(-c2nc3c(s2)CN(C(=O)C2CCC2)CC3)c1	0.3	-129.7	0.7
Cc1ccccc1NC(=O)C(Sc1ccc(NC(=O)c2ccccc2C(=O)O)cc1)c1ccccc1 (stereo unspecified)	12.4	-6.6	-0.8
Cc1nc2c(-c3ccc(Cl)cc3)c[nH]n2c(=O)c1Cc1ccccc1	65.5*	-21.1	11.5
O=C(Nc1ccc(O)cc1)c1cccn2c(-c3ccccc3F)nnc12	-0.9	1.5	3.4
COc1ccccc1/C=C/C(=O)NC(Cc1ccccc1)c1nc2ccccc2[nH]1 (stereo unspecified)	-5.9	-3.7	5.5
C[C@]12C(=O)N(c3cccc(C(=O)O)c3)C(=O)N1CCc1c2[nH]c2ccccc12	3.5	0.0	3.0
O=C(Nc1ccc(NC(=O)c2ccccc2O)cc1)Nc1ccc(OCc2ccccc2)cc1	60.7*	29.5	4.3
CCOC(=O)C1(Cc2cc(-c3ccc(F)cc3)no2)CCCN(C(=O)C2CC2)C1 (stereo unspecified)	4.4	-1.5	6.5
Cc1ccc(-c2nc3c(c(=O)c4ccccc4n3C)c(=O)n2-c2ccc(F)cc2)cc1	4.1	.	-3.2
COc1ccc(Cl)cc1NC(=O)Cn1c(=O)n(CCC(=O)NC2CCCC2)c(=O)c2ccccc21	42.9*	-7.2	2.2
COc1ccc(Cl)cc1C(=O)NNC(=O)c1cc(-c2ccccc2)n[nH]1	40.4*	15.2	-0.1
Cc1ccc(COc2cc(C(=O)NCc3ccccc3C)c3ccccc3n2)cc1	2.7	7.1	2.1
Cc1cccc(C(=O)Nc2cccc(SC(C(=O)Nc3ccc(Cl)c(C(=O)O)c3)c3ccccc3)c2)c1 (stereo unspecified)	69.2*	11.5	7.3
Cc1csc(NC(=O)c2c[nH]c3ccc(F)cc3c2=O)n1	46.2*	14.6	25.2
O=C(NCCc1nc2ccccc2n1CCCOc1ccccc1Cl)C1CCCCC1	30.8*	-4.8	-4.3
CCC1=C(c2ccc(C)cc2)S(=O)(=O)NC1=NCC(=O)NCc1cccc(C)c1	6.7	4.4	-0.5
Cc1ccc(NC(=O)Nc2ccc(C)n(CC(=O)Nc3ccccc3)c2=O)cc1	39.1*	20.5	2.2
Cc1ccc(OCC(=O)Nc2ccc(NC(=O)c3cccc(Cl)c3)cc2)cc1C	4.4	7.8	-1.7
COc1cccc(-c2cn[nH]c2C2CCCN2C(=O)c2ccccn2)c1 (stereo unspecified)	-1.5	-0.1	-7.4
CC(C)CCn1c(=O)c2ccccc2n2c(CCC(=O)NC3CCCCCC3)nnc12	-5.5	-32.3	0.5
COc1ccc(-c2n[nH]n3c2nc(=O)c2ccc(C(=O)NCc4ccco4)cc23)cc1	28.7	17.5	18.7
SMILES	USP10 inh	USP7 inh	UCHL1 block
CC(=O)C1=C(O)[C@]2(O)C(=O)c3c(c(C)c4ccc(C)c(O)c4c3O)C[C@H]2[C@@H](N)C1=O	-8.5	58.1*	65.6*
COc1ccc(CC(=O)Nc2c(NCc3ccccc3)c3ccccc3oc2=O)cc1	20.6	21.1	4.2
O=C(Nc1ccc(F)cc1)Nc1ccc(NC(=O)c2ccccc2O)cc1	24.8	14.5	3.9
Cc1ccc(-c2cc(C(F)F)n3ncc(C(=O)Nc4ccc(Cl)cc4)c3n2)cc1	-1.0	3.4	-1.3
COc1ccc(C(=O)Nc2ccccc2C(=O)NC(Cc2ccc(O)cc2)C(=O)NNC(=O)Cc2ccc(OC)c(OC)c2)cc1 (stereo unspecified)	66.6*	4.8	2.8
Cc1ccc(NC(=O)Cn2c(C)ccc(NC(=O)Nc3cccc(C)c3)c2=O)cc1	5.1	5.4	-5.5
Cc1cccc(NC(=O)CNC(=O)c2ccc(-c3noc(C4CCCC4)n3)cc2)c1C	59.3*	17.8	3.1
Cc1ccccc1C(=O)NCc1csc(-c2ccccc2)n1	2.2	-6.6	3.2
Cc1cccc(N(Cc2cc(=O)[nH]c3ccccc23)C(=O)c2ccc(Br)cc2)c1	6.5	13.4	0.0
Cc1ccc(-c2cc(C(F)F)n3ncc(C(=O)Nc4ccc(O)cc4)c3n2)cc1	44.3*	13.8	8.0
O=C(CC1SC(=O)NC1=O)Nc1cccc(C(F)(F)F)c1 (stereo unspecified)	-8.9	-5.1	-11.5
COc1cc(OC)c(NC(=O)Cn2c(=O)n(Cc3ccccc3Cl)c(=O)c3cc(OC)c(OC)cc32)cc1Cl	35.5*	2.7	-0.4
Cc1ccc(C(=O)O)cc1NC(=O)C(Sc1cccc(NC(=O)c2cccc(Cl)c2)c1)c1ccccc1 (stereo unspecified)	34.1*	-25.3	3.6

From PubChem BioAssay
